Out of some 200,000 compounds screened, about 1,600 (0.8%) were called active.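 The calls were made as follows: active = plate Z-score above 3 for both tubulin-high and condensed-nucleus cell shares, with cell loss under 80%, at 10 µM; inactive = the rest, inconclusive results apart.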 Shown is part of a subset that was picked to be rich in actives.

Drawing on PubChem BioAssay AID2205 (University of Pittsburgh Molecular Library Screening Center, 2009), this text covers % Hoechst-high responders, % tubulin-high responders and toxicity for 23 compounds.

The assay can be described thus: tubulin staining increase by stabilizing compounds – imaging, high-content imaging, primary screen (AID 2205).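 As to % tubulin-high responders: anti alpha tubulin signal scored within the nucleus-defined area of each cell.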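 As to toxicity: 0% = mean cell density of plate MIN control wells and 100% = no cells.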 The settings on record: HeLa tubulin immunostaining HCS, 24 h, at 10 µM; % Hoechst-high responders: measured here: nuclear condensation Hoechst responders, stronger effect = higher value, share of cells brighter than vehicle mean+2SD; % tubulin-high responders: stronger effect = higher value, share of cells brighter than vehicle mean+2SD; toxicity: measured here: cytotoxicity by cell density.
Consider `Cc1ccc(-c2cc(C(=O)N/N=C/C=C/c3ccco3)c3ccccc3n2)cc1C`, for which the % Hoechst-high responders worked out at 1.03%, the % tubulin-high responders was 1.52% (inactive) and the toxicity was 10.1%.
`CCCc1nc2c(c(=O)c3ccccc3n2C)c(=O)n1C1CCCCCC1`: the % Hoechst-high responders is 3.07%, the % tubulin-high responders is 3.44% (inactive) and the toxicity is 9.47%.
For `CCOC(=O)c1cnc2ccc(F)cc2c1Nc1ccc2c(c1)OCCO2`, in that order: 3.26%, 2.38% (inactive) and 9.58%.
On the same counts, the results for `Cc1cc(NC(=O)CSc2nnc(Nc3ccccc3F)s2)no1` are 2.66%, 2.72% (inactive) and 6.41%.
For `O=C(COC(=O)/C=C/c1nc2ccccc2s1)Nc1ccccc1Oc1ccccc1`, in that order: 2.41%, 2.82% (inactive) and 3.33%.
Take `Cc1oc2cc([N+](=O)[O-])c(O)c([N+](=O)[O-])c2c1C(=O)c1ccc(Br)cc1`: the % Hoechst-high responders turned out to be 1.62%, the % tubulin-high responders is 3.42% (inactive) and the toxicity turned out to be 6.71%.
On the same counts, the results for `CCOC(=O)c1cc(NC(=O)c2cccnc2)cc(C(=O)OCC)c1` are 1.98%, 4.37% (inactive) and 5.37%.
On the same counts, the results for `Cc1cc(-c2nnc(CCC(=O)NC(c3ccccc3)c3ccccc3)o2)no1` are 1.8%, 2.51% (inactive) and 7.53%.
On the same counts, the results for `CC(/C=N/NC(=O)c1cc(-c2ccc3ccccc3c2)n[nH]1)=C\c1ccco1` are 24.9%, 18.2% (active) and 26.2%.
With `Cc1ccc(S(=O)(=O)N(C)C2(C)CCS(=O)(=O)C2)cc1` (centres undefined), the % Hoechst-high responders stood at 1.21%, the % tubulin-high responders was 1.1% (inactive) and the toxicity was found to be 7.98%.
In the case of `CC(/C=N/NC(=O)c1ccncc1)=C\c1ccco1`, the % Hoechst-high responders was found to be 2.03%, the % tubulin-high responders is 3.19% (inactive) and the toxicity was 5.26%.
For `COc1ccc(Nc2oc(-c3ccccc3Cl)nc2C#N)cc1`, in that order: 19.8%, 22.5% (active) and 63.9%.
For `CCOC(=O)c1[nH]c2c(c1C)C(=O)CC(c1ccc(N(C)C)cc1)C2` (centres undefined), in that order: 1.67%, 6.74% (inactive) and 9.96%.
On the same counts, the results for `CCOC(=O)CCCN1CC(O)=C(c2nc3ccccc3s2)C1=N` are 2.61%, 4.95% (inactive) and 2.95%.
Regarding `FC(F)(F)c1nnc2ccc(N3CCN(c4ccccc4)CC3)nn12`, the % Hoechst-high responders is 1.98%, the % tubulin-high responders is 0.88% (inactive) and the toxicity is 7.36%.
On the same counts, the results for `C=CCn1cc(C(=O)NCc2ccc(Cl)cc2)c(=O)c2cc(S(=O)(=O)N(CC)CC)ccc21` are 2.4%, 2.86% (inactive) and 5.36%.
Regarding `CCCCCCCC[n+]1cccc(C(=O)N2c3c(nc(N)[nH]c3=O)NC(C)C2C)c1` (centres undefined), the % Hoechst-high responders was 2.15%, the % tubulin-high responders was 1.56% (inactive) and the toxicity is 7.45%.
On the same counts, the results for `O=C(COC(=O)c1cc(=O)[nH]c2ccccc12)Nc1nc(-c2cccc(Br)c2)cs1` are 3.67%, 2.11% (inactive) and 8.74%.
On the same counts, the results for `CC1=C(C(=O)Nc2ccccc2)C(c2ccco2)C(C#N)=C(SCC(N)=O)N1` (centres undefined) are 1.48%, 1.69% (inactive) and 9.84%.
On the same counts, the results for `O=C(NNc1ccccn1)c1ccc(Cl)nc1` are 2.04%, 3.3% (inactive) and 8.78%.
Take `CCC1(C(=O)c2ccccc2)C(c2cccc([N+](=O)[O-])c2)C1(C(=O)OC)C(=O)OC` (centres undefined): the % Hoechst-high responders is 2.35%, the % tubulin-high responders is 3.4% (inactive) and the toxicity was determined as 3.29%.
For `Cc1ccc(-n2c(SCC(=O)N3c4ccccc4Sc4ccccc43)nnc2-c2ccncc2)cc1`, in that order: 1.48%, 4.83% (inactive) and 6.63%.
On the same counts, the results for `COc1ccc(Nc2cc(C)nc(-n3nc(C)cc3C)n2)cc1` are 25.7%, 11.5% (inactive) and 60.4%.
